According to paper PMC11006913:
Numbering of substitutions follows the chain as printed.

Columns and labels:
Assay in all cases: PBM; 200 nM protein, PBS
Conditions in all cases: dsDNA, one strand shown
NKX2-5 [1] = target: NKX2-5 (Homo sapiens, UniProt P52952 125-210, R139K)
NKX2-4 [2] = target: T1, NKX2-4 (Homo sapiens, UniProt Q9H2Z4 175-261, P217L)
T1 sequence: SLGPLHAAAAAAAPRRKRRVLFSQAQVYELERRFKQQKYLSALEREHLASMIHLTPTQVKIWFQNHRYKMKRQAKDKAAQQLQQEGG

NKX2-4 [3] = target: T2, NKX2-4 (Homo sapiens, UniProt Q9H2Z4 175-261, T231S)
T2 sequence: T1 sequence with L43P, T57S

NKX2-4 [4] = target: T3, NKX2-4 (Homo sapiens, UniProt Q9H2Z4 175-261)
T3 sequence: T1 sequence with L43P

NKX2-6 [5] = target: T4, NKX2-6 (Homo sapiens, UniProt A6NCS4 118-204, R150C)
T4 sequence: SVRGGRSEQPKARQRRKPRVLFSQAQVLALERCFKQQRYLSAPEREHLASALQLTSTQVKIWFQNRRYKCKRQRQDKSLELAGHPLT

NKX2-6 [6] = target: T5, NKX2-6 (Homo sapiens, UniProt A6NCS4 118-204)
T5 sequence: T4 sequence with C33R

NKX2-4 [7] = target: T6, NKX2-4 (Homo sapiens, UniProt Q9H2Z4 175-261, R246Q)
T6 sequence: T1 sequence with L43P, R72Q

NKX2-6 [8] = target: T7, NKX2-6 (Homo sapiens, UniProt A6NCS4 118-204, F151L)
T7 sequence: T4 sequence with C33R, F34L

NKX2-5 [9] = target: NKX2-5 (Homo sapiens, UniProt P52952 125-210)
NKX3-2 [10] = target: NKX3-2 (Homo sapiens, UniProt P78367 192-278, P234S)
NKX3-2 [11] = target: NKX3-2 (Homo sapiens, UniProt P78367 192-278)
Sequence of NKX3-2 (Homo sapiens, UniProt P78367 192-278) (P78367 192-278): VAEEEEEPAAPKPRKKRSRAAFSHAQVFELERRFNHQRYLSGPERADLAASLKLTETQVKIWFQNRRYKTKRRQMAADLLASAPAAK

Sequence of NKX2-5 (Homo sapiens, UniProt P52952 125-210, R139K) (P52952 125-210 R139K): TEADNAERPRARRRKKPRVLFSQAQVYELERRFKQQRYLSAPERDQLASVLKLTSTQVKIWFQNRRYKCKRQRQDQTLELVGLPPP
Sequence of NKX3-2 (Homo sapiens, UniProt P78367 192-278, P234S) (P78367 192-278 P234S): as the sequence (P78367 192-278) above, with P43S counted along it
Sequence of NKX2-5 (Homo sapiens, UniProt P52952 125-210) (P52952 125-210): as the sequence (P52952 125-210 R139K) above, with K15R counted along it

Sequence | binding signal (NKX2-5 [1]) | binding signal (NKX2-4 [2]) | binding signal (NKX2-4 [3]) | binding signal (NKX2-4 [4]) | binding signal (NKX2-6 [5]) | binding signal (NKX2-6 [6]) | binding signal (NKX2-4 [7]) | binding signal (NKX2-6 [8]) | binding signal (NKX2-5 [9]) | binding signal (NKX3-2 [10]) | binding signal (NKX3-2 [11])
CACTCAAG | 12.5 upbm affinity estimate (log intensity, higher = more binding, comparable within an allelic series) | 12.5 upbm affinity estimate (log intensity, higher = more binding, comparable within an allelic series) | 13 upbm affinity estimate (log intensity, higher = more binding, comparable within an allelic series) | 12.4 upbm affinity estimate (log intensity, higher = more binding, comparable within an allelic series) | 11.6 upbm affinity estimate (log intensity, higher = more binding, comparable within an allelic series) | 13.5 upbm affinity estimate (log intensity, higher = more binding, comparable within an allelic series) | 13.1 upbm affinity estimate (log intensity, higher = more binding, comparable within an allelic series) | 10.5 upbm affinity estimate (log intensity, higher = more binding, comparable within an allelic series) | 12.3 upbm affinity estimate (log intensity, higher = more binding, comparable within an allelic series) | – | –
CCCACTTA | 13 upbm affinity estimate (log intensity, higher = more binding, comparable within an allelic series) | 12.7 upbm affinity estimate (log intensity, higher = more binding, comparable within an allelic series) | 13 upbm affinity estimate (log intensity, higher = more binding, comparable within an allelic series) | 12.6 upbm affinity estimate (log intensity, higher = more binding, comparable within an allelic series) | 12.2 upbm affinity estimate (log intensity, higher = more binding, comparable within an allelic series) | 13.7 upbm affinity estimate (log intensity, higher = more binding, comparable within an allelic series) | 13.1 upbm affinity estimate (log intensity, higher = more binding, comparable within an allelic series) | 11.1 upbm affinity estimate (log intensity, higher = more binding, comparable within an allelic series) | 12.9 upbm affinity estimate (log intensity, higher = more binding, comparable within an allelic series) | 13.2 upbm affinity estimate (log intensity, higher = more binding, comparable within an allelic series) | 13.2 upbm affinity estimate (log intensity, higher = more binding, comparable within an allelic series)
GCACTTGA | 13.2 upbm affinity estimate (log intensity, higher = more binding, comparable within an allelic series) | 12.8 upbm affinity estimate (log intensity, higher = more binding, comparable within an allelic series) | 13.2 upbm affinity estimate (log intensity, higher = more binding, comparable within an allelic series) | 12.6 upbm affinity estimate (log intensity, higher = more binding, comparable within an allelic series) | 12.1 upbm affinity estimate (log intensity, higher = more binding, comparable within an allelic series) | 13.9 upbm affinity estimate (log intensity, higher = more binding, comparable within an allelic series) | 13.4 upbm affinity estimate (log intensity, higher = more binding, comparable within an allelic series) | 11.4 upbm affinity estimate (log intensity, higher = more binding, comparable within an allelic series) | 13.1 upbm affinity estimate (log intensity, higher = more binding, comparable within an allelic series) | – | –
CCACTTAC | 13 upbm affinity estimate (log intensity, higher = more binding, comparable within an allelic series) | 12.6 upbm affinity estimate (log intensity, higher = more binding, comparable within an allelic series) | 12.9 upbm affinity estimate (log intensity, higher = more binding, comparable within an allelic series) | 12.4 upbm affinity estimate (log intensity, higher = more binding, comparable within an allelic series) | 12.2 upbm affinity estimate (log intensity, higher = more binding, comparable within an allelic series) | 13.7 upbm affinity estimate (log intensity, higher = more binding, comparable within an allelic series) | 13 upbm affinity estimate (log intensity, higher = more binding, comparable within an allelic series) | 11 upbm affinity estimate (log intensity, higher = more binding, comparable within an allelic series) | 12.8 upbm affinity estimate (log intensity, higher = more binding, comparable within an allelic series) | 13.2 upbm affinity estimate (log intensity, higher = more binding, comparable within an allelic series) | 13.3 upbm affinity estimate (log intensity, higher = more binding, comparable within an allelic series)
GGCACTTA | 13.1 upbm affinity estimate (log intensity, higher = more binding, comparable within an allelic series) | 12.7 upbm affinity estimate (log intensity, higher = more binding, comparable within an allelic series) | 13.1 upbm affinity estimate (log intensity, higher = more binding, comparable within an allelic series) | 12.6 upbm affinity estimate (log intensity, higher = more binding, comparable within an allelic series) | 12.1 upbm affinity estimate (log intensity, higher = more binding, comparable within an allelic series) | 13.8 upbm affinity estimate (log intensity, higher = more binding, comparable within an allelic series) | 13.2 upbm affinity estimate (log intensity, higher = more binding, comparable within an allelic series) | 11.4 upbm affinity estimate (log intensity, higher = more binding, comparable within an allelic series) | 13 upbm affinity estimate (log intensity, higher = more binding, comparable within an allelic series) | 13.3 upbm affinity estimate (log intensity, higher = more binding, comparable within an allelic series) | 13.4 upbm affinity estimate (log intensity, higher = more binding, comparable within an allelic series)
CACTTAAG | 13.2 upbm affinity estimate (log intensity, higher = more binding, comparable within an allelic series) | 12.7 upbm affinity estimate (log intensity, higher = more binding, comparable within an allelic series) | 13 upbm affinity estimate (log intensity, higher = more binding, comparable within an allelic series) | 12.5 upbm affinity estimate (log intensity, higher = more binding, comparable within an allelic series) | 12.2 upbm affinity estimate (log intensity, higher = more binding, comparable within an allelic series) | 14 upbm affinity estimate (log intensity, higher = more binding, comparable within an allelic series) | 13.2 upbm affinity estimate (log intensity, higher = more binding, comparable within an allelic series) | 11.5 upbm affinity estimate (log intensity, higher = more binding, comparable within an allelic series) | 13.1 upbm affinity estimate (log intensity, higher = more binding, comparable within an allelic series) | 13 upbm affinity estimate (log intensity, higher = more binding, comparable within an allelic series) | 13.1 upbm affinity estimate (log intensity, higher = more binding, comparable within an allelic series)
ACTTAAGT | 12.8 upbm affinity estimate (log intensity, higher = more binding, comparable within an allelic series) | 12.5 upbm affinity estimate (log intensity, higher = more binding, comparable within an allelic series) | 12.9 upbm affinity estimate (log intensity, higher = more binding, comparable within an allelic series) | 12.4 upbm affinity estimate (log intensity, higher = more binding, comparable within an allelic series) | 11.8 upbm affinity estimate (log intensity, higher = more binding, comparable within an allelic series) | 13.7 upbm affinity estimate (log intensity, higher = more binding, comparable within an allelic series) | 13 upbm affinity estimate (log intensity, higher = more binding, comparable within an allelic series) | 11.2 upbm affinity estimate (log intensity, higher = more binding, comparable within an allelic series) | 12.9 upbm affinity estimate (log intensity, higher = more binding, comparable within an allelic series) | 12.6 upbm affinity estimate (log intensity, higher = more binding, comparable within an allelic series) | 12.7 upbm affinity estimate (log intensity, higher = more binding, comparable within an allelic series)
CTCAAGTA | 12.7 upbm affinity estimate (log intensity, higher = more binding, comparable within an allelic series) | 12.7 upbm affinity estimate (log intensity, higher = more binding, comparable within an allelic series) | 13.1 upbm affinity estimate (log intensity, higher = more binding, comparable within an allelic series) | 12.6 upbm affinity estimate (log intensity, higher = more binding, comparable within an allelic series) | 11.8 upbm affinity estimate (log intensity, higher = more binding, comparable within an allelic series) | 13.6 upbm affinity estimate (log intensity, higher = more binding, comparable within an allelic series) | 13.3 upbm affinity estimate (log intensity, higher = more binding, comparable within an allelic series) | 10.8 upbm affinity estimate (log intensity, higher = more binding, comparable within an allelic series) | 12.6 upbm affinity estimate (log intensity, higher = more binding, comparable within an allelic series) | – | –
CACTTGAG | 13.3 upbm affinity estimate (log intensity, higher = more binding, comparable within an allelic series) | 12.9 upbm affinity estimate (log intensity, higher = more binding, comparable within an allelic series) | 13.3 upbm affinity estimate (log intensity, higher = more binding, comparable within an allelic series) | 12.8 upbm affinity estimate (log intensity, higher = more binding, comparable within an allelic series) | 12.1 upbm affinity estimate (log intensity, higher = more binding, comparable within an allelic series) | 14 upbm affinity estimate (log intensity, higher = more binding, comparable within an allelic series) | 13.5 upbm affinity estimate (log intensity, higher = more binding, comparable within an allelic series) | 11.3 upbm affinity estimate (log intensity, higher = more binding, comparable within an allelic series) | 13.2 upbm affinity estimate (log intensity, higher = more binding, comparable within an allelic series) | – | –
CCTCTTGA | 12.5 upbm affinity estimate (log intensity, higher = more binding, comparable within an allelic series) | 12.7 upbm affinity estimate (log intensity, higher = more binding, comparable within an allelic series) | 13 upbm affinity estimate (log intensity, higher = more binding, comparable within an allelic series) | 12.5 upbm affinity estimate (log intensity, higher = more binding, comparable within an allelic series) | 11.7 upbm affinity estimate (log intensity, higher = more binding, comparable within an allelic series) | 13.4 upbm affinity estimate (log intensity, higher = more binding, comparable within an allelic series) | 13.2 upbm affinity estimate (log intensity, higher = more binding, comparable within an allelic series) | 10.5 upbm affinity estimate (log intensity, higher = more binding, comparable within an allelic series) | 12.5 upbm affinity estimate (log intensity, higher = more binding, comparable within an allelic series) | – | –
GCACTTCA | 12.5 upbm affinity estimate (log intensity, higher = more binding, comparable within an allelic series) | 12.6 upbm affinity estimate (log intensity, higher = more binding, comparable within an allelic series) | 13 upbm affinity estimate (log intensity, higher = more binding, comparable within an allelic series) | 12.5 upbm affinity estimate (log intensity, higher = more binding, comparable within an allelic series) | 11.7 upbm affinity estimate (log intensity, higher = more binding, comparable within an allelic series) | 13.3 upbm affinity estimate (log intensity, higher = more binding, comparable within an allelic series) | 13.2 upbm affinity estimate (log intensity, higher = more binding, comparable within an allelic series) | 11.1 upbm affinity estimate (log intensity, higher = more binding, comparable within an allelic series) | 12.4 upbm affinity estimate (log intensity, higher = more binding, comparable within an allelic series) | 12.6 upbm affinity estimate (log intensity, higher = more binding, comparable within an allelic series) | 12.6 upbm affinity estimate (log intensity, higher = more binding, comparable within an allelic series)
CCACTTGA | 13.4 upbm affinity estimate (log intensity, higher = more binding, comparable within an allelic series) | 12.9 upbm affinity estimate (log intensity, higher = more binding, comparable within an allelic series) | 13.3 upbm affinity estimate (log intensity, higher = more binding, comparable within an allelic series) | 12.8 upbm affinity estimate (log intensity, higher = more binding, comparable within an allelic series) | 12.3 upbm affinity estimate (log intensity, higher = more binding, comparable within an allelic series) | 13.9 upbm affinity estimate (log intensity, higher = more binding, comparable within an allelic series) | 13.5 upbm affinity estimate (log intensity, higher = more binding, comparable within an allelic series) | 11.5 upbm affinity estimate (log intensity, higher = more binding, comparable within an allelic series) | 13.2 upbm affinity estimate (log intensity, higher = more binding, comparable within an allelic series) | 12.5 upbm affinity estimate (log intensity, higher = more binding, comparable within an allelic series) | 12.6 upbm affinity estimate (log intensity, higher = more binding, comparable within an allelic series)
AACACTTA | 12.7 upbm affinity estimate (log intensity, higher = more binding, comparable within an allelic series) | 12.5 upbm affinity estimate (log intensity, higher = more binding, comparable within an allelic series) | 12.8 upbm affinity estimate (log intensity, higher = more binding, comparable within an allelic series) | 12.4 upbm affinity estimate (log intensity, higher = more binding, comparable within an allelic series) | 11.8 upbm affinity estimate (log intensity, higher = more binding, comparable within an allelic series) | 13.6 upbm affinity estimate (log intensity, higher = more binding, comparable within an allelic series) | 12.9 upbm affinity estimate (log intensity, higher = more binding, comparable within an allelic series) | 11.3 upbm affinity estimate (log intensity, higher = more binding, comparable within an allelic series) | 12.6 upbm affinity estimate (log intensity, higher = more binding, comparable within an allelic series) | 12.7 upbm affinity estimate (log intensity, higher = more binding, comparable within an allelic series) | 12.7 upbm affinity estimate (log intensity, higher = more binding, comparable within an allelic series)
